Only some compounds are listed: those with a hit (about 1.2% of all), similar ones and a draw of the others.
BioA inh – BioA (M. tuberculosis) enzyme inhibition; purified M. tuberculosis BioA enzyme, plate reader; hit rate 0.096% among 360,000; inhibition, % at 9.99 µM; in the data active = inhibition above about 40%
PfHsp40 rescue – restores yeast growth despite PfHsp40 toxicity; S. cerevisiae expressing PfHsp40, growth rescue, ATP luminescence; growth rescue, % at 12.5 µM; hit rate 0.68% among 340,000; in the data active = growth rescue above about 28%, passing the limit was not always enough;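 note: yeast W303a lacking pdr1 and pdr3 grown in galactose medium; growth measured after three days at 30 °C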
FadD28 FP inh – blocks FadD28 binding to the bisubstrate probe; fluorescence polarization; inhibition, % at 12.5 µM; hit rate 0.22% among 360,000; AID 588549; in the data active = inhibition above about 8.5%, passing the limit was not always enough
Yp Topo-I inh – blocks Yersinia pestis topoisomerase I activity; activity, % at 10 µM; AID 504884; hit rate 0.064% among 360,000; Y. pestis Topo-I cleavage product accumulation, plate reader; in the data active = activity above about 50%, passing the limit was not always enough
PrP UTR inh – inhibition of PrP 5' UTR reporter expression; cell-based PrP 5' UTR mRNA reporter, plate reader; inhibition, % (test concentration not listed); hit rate 0.35% among 340,000; AID 488862; in the data active = inhibition above about 52%
TcdB inh – TcdB glycohydrolase inhibition; hit rate 0.24% among 350,000; TcdB glycohydrolase enzymatic assay, plate reader; P18177; inhibition, % at 9.99 µM; in the data active = inhibition above about 10%
Target sequence (P18177 whole entry, looked up): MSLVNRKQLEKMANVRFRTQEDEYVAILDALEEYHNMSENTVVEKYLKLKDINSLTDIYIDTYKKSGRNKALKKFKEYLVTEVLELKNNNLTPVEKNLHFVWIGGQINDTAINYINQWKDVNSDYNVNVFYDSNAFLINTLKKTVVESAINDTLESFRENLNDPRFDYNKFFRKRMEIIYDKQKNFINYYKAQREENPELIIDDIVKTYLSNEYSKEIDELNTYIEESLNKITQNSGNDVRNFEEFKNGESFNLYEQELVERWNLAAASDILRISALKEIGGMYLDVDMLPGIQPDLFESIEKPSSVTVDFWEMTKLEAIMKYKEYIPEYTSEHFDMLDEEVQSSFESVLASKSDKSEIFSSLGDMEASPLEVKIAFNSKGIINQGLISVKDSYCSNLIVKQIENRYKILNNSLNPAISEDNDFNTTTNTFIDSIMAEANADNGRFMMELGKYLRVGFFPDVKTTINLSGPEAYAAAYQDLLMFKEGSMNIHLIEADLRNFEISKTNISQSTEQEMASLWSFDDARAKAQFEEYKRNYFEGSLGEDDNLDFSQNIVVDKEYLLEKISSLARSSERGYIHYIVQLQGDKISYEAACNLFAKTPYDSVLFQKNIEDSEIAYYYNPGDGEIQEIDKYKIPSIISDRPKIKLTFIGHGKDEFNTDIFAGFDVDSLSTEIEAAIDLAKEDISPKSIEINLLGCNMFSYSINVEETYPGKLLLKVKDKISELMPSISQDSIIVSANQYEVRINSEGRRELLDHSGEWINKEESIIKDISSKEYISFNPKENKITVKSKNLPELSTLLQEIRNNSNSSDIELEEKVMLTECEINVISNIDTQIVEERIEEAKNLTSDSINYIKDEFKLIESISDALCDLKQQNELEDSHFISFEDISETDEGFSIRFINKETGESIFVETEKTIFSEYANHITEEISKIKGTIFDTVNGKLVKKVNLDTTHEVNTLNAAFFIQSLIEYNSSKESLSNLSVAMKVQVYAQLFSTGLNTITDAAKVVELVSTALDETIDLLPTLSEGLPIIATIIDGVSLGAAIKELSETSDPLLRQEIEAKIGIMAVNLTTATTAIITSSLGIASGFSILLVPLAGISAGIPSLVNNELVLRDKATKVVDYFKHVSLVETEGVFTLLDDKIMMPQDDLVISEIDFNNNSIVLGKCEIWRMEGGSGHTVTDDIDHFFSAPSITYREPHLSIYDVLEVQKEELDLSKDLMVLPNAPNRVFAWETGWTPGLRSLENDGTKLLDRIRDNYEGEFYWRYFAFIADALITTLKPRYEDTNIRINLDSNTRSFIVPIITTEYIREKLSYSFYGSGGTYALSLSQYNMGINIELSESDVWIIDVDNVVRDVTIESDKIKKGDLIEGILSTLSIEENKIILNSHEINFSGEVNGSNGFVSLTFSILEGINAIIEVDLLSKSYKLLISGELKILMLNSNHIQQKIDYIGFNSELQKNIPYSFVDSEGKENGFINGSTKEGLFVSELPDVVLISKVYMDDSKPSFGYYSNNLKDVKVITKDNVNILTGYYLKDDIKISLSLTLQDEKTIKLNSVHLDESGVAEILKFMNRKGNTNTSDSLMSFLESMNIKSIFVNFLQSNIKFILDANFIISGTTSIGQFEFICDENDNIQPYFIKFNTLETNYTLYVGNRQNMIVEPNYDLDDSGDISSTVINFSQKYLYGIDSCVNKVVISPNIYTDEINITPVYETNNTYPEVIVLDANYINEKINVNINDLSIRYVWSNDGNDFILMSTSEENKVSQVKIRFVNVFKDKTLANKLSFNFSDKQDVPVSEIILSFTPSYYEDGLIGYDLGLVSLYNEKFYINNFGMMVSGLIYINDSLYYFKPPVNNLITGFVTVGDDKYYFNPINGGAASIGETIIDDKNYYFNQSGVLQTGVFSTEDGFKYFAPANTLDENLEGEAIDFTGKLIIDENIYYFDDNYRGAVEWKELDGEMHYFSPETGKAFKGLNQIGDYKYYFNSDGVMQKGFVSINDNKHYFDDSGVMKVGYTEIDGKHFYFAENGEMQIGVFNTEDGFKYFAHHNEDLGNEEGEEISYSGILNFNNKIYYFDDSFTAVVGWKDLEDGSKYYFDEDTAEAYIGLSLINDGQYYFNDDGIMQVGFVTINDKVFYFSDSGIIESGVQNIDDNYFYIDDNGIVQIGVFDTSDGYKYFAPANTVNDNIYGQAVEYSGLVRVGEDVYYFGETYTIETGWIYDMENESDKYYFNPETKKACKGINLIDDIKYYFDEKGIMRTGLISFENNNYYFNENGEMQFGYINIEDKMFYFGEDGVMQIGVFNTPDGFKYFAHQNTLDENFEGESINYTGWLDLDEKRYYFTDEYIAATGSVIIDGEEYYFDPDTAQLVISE
Of the large screens only hits and unclear results are named; the others gave an inactive call.

CCCC(=O)N1CCC2(CC1)CN(C(=O)C1CCCC1)[C@H](CO)c1[nH]c3cc(OC)ccc3c12	none (no result: BioA inh, PfHsp40 rescue, FadD28 FP inh, Yp Topo-I inh, PrP UTR inh)
C=CCN(c1ccccc1)S(=O)(=O)c1cccc(C(=O)NNC(=O)c2ccccc2O)c1	PfHsp40 rescue 92
Cc1ccc(S(=O)(=O)c2ccc([N+](=O)[O-])cn2)cc1	PfHsp40 rescue 164
C/C=C/c1ccc([C@@H]2[C@@H](CO)N(S(C)(=O)=O)C23CN(C(=O)CC)C3)cc1	none (no result: BioA inh, PfHsp40 rescue, FadD28 FP inh, Yp Topo-I inh, PrP UTR inh)
Cc1c(OCC(=O)NCc2ccccn2)ccc2c3c(c(=O)oc12)CCCC3	none
[N-]=[N+]=NCCNC(=O)Nc1ccccc1	none (no result: BioA inh, PfHsp40 rescue, FadD28 FP inh, Yp Topo-I inh, PrP UTR inh)
Cc1cccc(-c2n[nH]c(=S)n2/N=C/C=C/c2ccco2)c1	TcdB inh 10
COc1cc2cnc(-c3ccccc3)c(C(=O)c3ccc(F)cc3)c2cc1OC	PfHsp40 rescue 411
CCc1ccc(Nc2c([N+](=O)[O-])c(=O)oc3ccccc23)cc1	PfHsp40 rescue 116 (no result: BioA inh)
C[C@@H]1CN([C@H](C)CO)C(=O)Cc2cc(NC(=O)Cc3cn(C)c4ccccc34)ccc2O[C@@H]1CN(C)C(=O)Nc1ccccc1	none (no result: PfHsp40 rescue, FadD28 FP inh, Yp Topo-I inh, PrP UTR inh)
CCCCC(=O)NC(c1ccc(N(C)C)cc1)c1ccc2cccnc2c1O (stereo not given)	PfHsp40 rescue 509
Nc1ncc(S(=O)(=O)c2ccc([N+](=O)[O-])cc2)s1	TcdB inh 11
CC(C)NC(=O)N[C@H]1C=C[C@H](CC(=O)O)O[C@@H]1CO	none (no result: PfHsp40 rescue, FadD28 FP inh, Yp Topo-I inh, PrP UTR inh)
COC(=O)Cc1[nH]n(-c2ccccc2)c(=O)c1C(C)=Nc1ccccc1	none
CCOC(=O)C1CCN(C(=O)c2cc3c(=O)n4cccc(C)c4nc3s2)CC1	PfHsp40 rescue 32
CCCC1CC(C)(c2csc(Nc3ccc(OCC)cc3)n2)OC1=O (stereo not given)	PfHsp40 rescue 50
CN1c2ccc(-c3ccccc3)cc2[C@H]2[C@H](CCN2C(=O)CN2CCOCC2)[C@H]1CO	TcdB inh 14 (no result: PfHsp40 rescue, FadD28 FP inh, Yp Topo-I inh, PrP UTR inh)
O=C(C[C@@H]1C=C[C@H](NC(=O)C2CCC2)[C@H](CO)O1)NCCCN1CCOCC1	none (no result: PfHsp40 rescue, FadD28 FP inh, Yp Topo-I inh, PrP UTR inh)
CC(Sc1cnc2ccccc2n1)C(=O)O (stereo not given)	none (no result: TcdB inh)
CCCNC(=O)C[C@H]1C[C@@H]2c3cc(N(C)C)ccc3O[C@@H]2[C@H](CO)O1	none (no result: PfHsp40 rescue, FadD28 FP inh, Yp Topo-I inh, PrP UTR inh)
COc1ccccc1NS(=O)(=O)c1cccc(NC(=S)NCCN2CCOCC2)c1	none (no result: BioA inh)
CC1=CC(=O)C=C(C)C1=NOS(=O)(=O)c1ccccc1	PfHsp40 rescue 335 (no result: TcdB inh)
CCOC(=O)c1cnc2c(-c3ccccc3)c(-c3ccccc3)nn2c1C	none
COc1ccc(NC(=O)N(C)C[C@@H]2Oc3ccc(NS(=O)(=O)c4c(C)noc4C)cc3CC(=O)N([C@@H](C)CO)C[C@H]2C)cc1	none (no result: PfHsp40 rescue, FadD28 FP inh, Yp Topo-I inh, PrP UTR inh)
CCOc1ccc(OCCN(C)Cc2ccccc2)cc1	none (no result: BioA inh, TcdB inh)
CC(C)c1c(O)ccc2c1CC[C@H]1C(C)(C)CCC[C@]21C	PfHsp40 rescue 112
COc1ccc(/C=C2/Sc3ccc(C(=O)N4CCc5ccccc5C4)cc3NC2=O)cc1	PfHsp40 rescue 48 (no result: BioA inh)
CO[C@H]1CN(C)C(=O)c2cc(NS(=O)(=O)c3cccc(F)c3)ccc2OC[C@H](C)N(C(=O)Cc2cccnc2)C[C@@H]1C	none (no result: PfHsp40 rescue, FadD28 FP inh, Yp Topo-I inh, PrP UTR inh)
COc1ccccc1S(=O)(=O)N1CC[C@H]2[C@H](CO)Nc3ccc(-c4ccccc4)cc3[C@H]21	none (no result: PfHsp40 rescue, FadD28 FP inh, Yp Topo-I inh, PrP UTR inh)
CO[C@@H]1CN(C)C(=O)c2ccc(NS(=O)(=O)c3ccccc3)cc2OC[C@@H](C)N(Cc2ccccn2)C[C@H]1C	none (no result: PfHsp40 rescue, FadD28 FP inh, Yp Topo-I inh, PrP UTR inh)
CCN1[C@H](C(=O)NCc2ccc(F)cc2)[C@@H](CO)[C@@H]2Cn3c(ccc(-c4ccccc4OC)c3=O)[C@@H]21	none (no result: PfHsp40 rescue, FadD28 FP inh, Yp Topo-I inh, PrP UTR inh)
CC(C)(O)c1ccc2c(c1)CCC1C(C)(C(=O)O)CCCC21C (stereo not given)	none
CCC1NC(=O)c2cc(S(N)(=O)=O)c(Cl)cc2N1 (stereo not given)	none
CCC(=O)N1CC[C@@H]2[C@@H](CO)N(C)c3ccc(-c4ccccc4)cc3[C@@H]21	TcdB inh 21 (no result: PfHsp40 rescue, FadD28 FP inh, Yp Topo-I inh, PrP UTR inh)
O=C(CN1C(=O)S/C(=C\c2cc(Cl)c(O)c(Cl)c2)C1=O)Nc1ccccc1	FadD28 FP inh 76
CC(C(=O)O)N1c2cccc3cccc(c23)S1(=O)=O (stereo not given)	none
N#Cc1nc(-c2cccs2)oc1NCCc1ccccc1	PfHsp40 rescue 106 (no result: BioA inh, TcdB inh)
COc1cc(C2C3C(C)N(C)C(=O)N(C)C3N(C)C(=O)N2C)ccc1O (stereo not given)	PfHsp40 rescue 52 (no result: TcdB inh)
COc1cc(OC)cc(C(=O)NNC(=O)CN2C(=O)NC(C)(c3ccc(C)cc3)C2=O)c1 (stereo not given)	TcdB inh 14
Cc1ccc(NS(=O)(=O)c2ccc(C)c(NC(=S)NCCN3CCOCC3)c2)c(C)c1	TcdB inh 16
CCCCCCC(=O)NNC(=O)c1c(O)c2ccccc2n(CC)c1=O	none (no result: BioA inh)
COc1ccc(C(=O)NC(=S)NNC(=O)c2ccc(O)cc2)cc1[N+](=O)[O-]	PfHsp40 rescue 52
COc1ccc(OC)c(NC(=O)CN=[N+]=[N-])c1	none (no result: BioA inh, PfHsp40 rescue, FadD28 FP inh, Yp Topo-I inh, PrP UTR inh)
C[C@@H]1CCCCO[C@H](CN(C)C(=O)CCC(F)(F)F)[C@@H](C)CN([C@H](C)CO)C(=O)c2cc(NS(=O)(=O)c3ccccc3)ccc2O1	none (no result: PfHsp40 rescue, FadD28 FP inh, Yp Topo-I inh, PrP UTR inh)
CCCNC(=O)N1C[C@@H](O)COC[C@H]2O[C@@H](CC(=O)N3CCCCC3)CC[C@@H]21	none (no result: PfHsp40 rescue, FadD28 FP inh, Yp Topo-I inh, PrP UTR inh)
CCCC(=O)NC(c1ccccc1OC)c1ccc2cccnc2c1O (stereo not given)	PfHsp40 rescue 374 (no result: BioA inh, TcdB inh)
